Screens from PubChem.
A selection: hits, their analogues and other compounds. The true share with any hit is near 1.6%.
KCNQ2 enhance – enhances the rat KCNQ2 potassium channel | O88943 | CHO-K1 KCNQ2, FluxOR thallium flux fluorescence; stronger effect = higher value | B-score at 10 µM | 0.54% of 310,000 active | AID 2239;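 active means fluorescence ratio B-score at least 3 SD of library B-scores, with initial fluorescence B-score within 3 of them, cut at about 5.3 in these data; same plate scores as AID 2156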;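 further: B-score of peak minus minimum over baseline fluorescence ratio after K+ and Tl+ stimulus; positive B-score means potentiation of KCNQ2 with more thallium influx and brighter signal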
Target sequence (O88943 whole entry, looked up): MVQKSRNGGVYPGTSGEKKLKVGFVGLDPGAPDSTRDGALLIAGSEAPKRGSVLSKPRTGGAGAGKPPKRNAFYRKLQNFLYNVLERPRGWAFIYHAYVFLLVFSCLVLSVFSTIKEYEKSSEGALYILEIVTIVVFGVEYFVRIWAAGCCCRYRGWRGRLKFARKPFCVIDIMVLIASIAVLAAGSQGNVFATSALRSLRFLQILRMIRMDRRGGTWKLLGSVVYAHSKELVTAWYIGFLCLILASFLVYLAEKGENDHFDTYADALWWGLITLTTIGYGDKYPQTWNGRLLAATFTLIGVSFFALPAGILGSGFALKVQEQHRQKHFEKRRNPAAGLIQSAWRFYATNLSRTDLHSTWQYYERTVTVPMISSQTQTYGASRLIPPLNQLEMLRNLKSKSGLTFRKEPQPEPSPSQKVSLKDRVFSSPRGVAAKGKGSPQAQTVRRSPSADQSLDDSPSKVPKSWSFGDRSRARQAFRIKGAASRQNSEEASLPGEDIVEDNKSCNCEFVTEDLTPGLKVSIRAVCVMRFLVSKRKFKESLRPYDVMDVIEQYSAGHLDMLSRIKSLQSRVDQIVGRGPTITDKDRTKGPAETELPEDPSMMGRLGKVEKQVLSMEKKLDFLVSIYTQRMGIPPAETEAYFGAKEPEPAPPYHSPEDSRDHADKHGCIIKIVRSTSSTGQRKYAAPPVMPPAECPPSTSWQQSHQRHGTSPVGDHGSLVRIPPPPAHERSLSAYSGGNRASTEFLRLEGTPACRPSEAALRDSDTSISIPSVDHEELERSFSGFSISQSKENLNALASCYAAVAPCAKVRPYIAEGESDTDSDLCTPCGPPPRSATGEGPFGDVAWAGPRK
KCNQ2 block – inhibitors of rat KCNQ2 potassium channel. O88943. CHO-K1 KCNQ2, FluxOR thallium flux, 20 min; stronger effect = lower value. B-score at 10 µM. 1.1% of 310,000 active;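 active means fluorescence ratio B-score at most minus 3 library SDs, with starting brightness B-score within 2 library SDs, cut at about -5.5 in these data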
KCNQ2 inh conf – confirmation of rat KCNQ2 potassium channel inhibitors; shares compounds with KCNQ2 block; KCNQ2-expressing cells, thallium flux, inhibition; stronger effect = lower value; activity change, negative = inhibition, % at 10 µM; 57% of 1,000 active;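 further: 0% = vehicle wells and values are ratio percent relative to vehicle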
KCNQ1 spec – human KCNQ1 activity in KCNQ2 inhibitor specificity screen. activity change, negative = inhibition, % at 10 µM. 15% of 1,000 active. KCNQ1-expressing cells, FluxOR thallium flux fluorescence; stronger effect = lower value. AID 493026. shares compounds with KCNQ2 block;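 active means activity change at least 3 SD of negative controls below their mean in both duplicate wells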;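 further: CHO cells stably transfected with KCNQ1 and depolarized by potassium stimulus; peak minus minimum fluorescence over baseline after thallium addition; 0% = vehicle negative control and -100% = blank without thallium stimulus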
CHO parental ctr – KCNQ2 inhibitor counter-screen hit in parental CHO cells. AID 493029. activity change, % at 10 µM. 14% of 1,000 active. shares compounds with KCNQ2 block. thallium flux counter-screen; stronger effect = lower value;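 further: 0% = vehicle negative controls with stimulus buffer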
KCNQ2 patch conf – confirmation of rat KCNQ2 potassium channel inhibitors | KCNQ2-expressing cells, automated patch clamp current | 49% of 550 active | shares compounds with KCNQ2 block | calls only at 10 µM
Kir21 conf inh – confirmation of mouse Kir2.1 potassium channel inhibitors; shares compounds with KCNQ2 enhance; Kir2.1-expressing cells, FluxOR thallium flux fluorescence; stronger effect = lower value; Tl flux remaining, % of negative control (stronger effect = lower value), % at 10 µM; 41% of 2,300 active; AID 2032;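 active means Primary-screen hit whose thallium flux fell at least 3 control SD below untreated wells in both duplicates, with normal baseline fluorescence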;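 further: 0% = blank wells without stimulus and 100% = stimulated no-compound controls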
HEK293 Tl flux – parental HEK293 activity in Kir2.1 inhibitor counter-screen; FluxOR signal as % of negative control (100 = no effect), % at 10 µM; parental HEK293 cells, FluxOR thallium flux fluorescence; 0% = unstimulated blank wells; 19% of 2,300 active; AID 2105; shares compounds with KCNQ2 enhance;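 active means dye signal at least 3 control SD above or below untreated wells in both duplicates, raw fluorescence within 3, either direction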;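 further: percent is based on the flux ratio of peak minus minimum fluorescence over baseline F0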
Starred values were filed as active, the others as inactive. Unless noted, how the calls were made is not given here.

How did c1ccc([C@@H]2CO2)cc1 do in these assays?
KCNQ2 block: inactive

What do the screens show for `Oc1ccccc1CN(CCc1ccccc1)Cc1ccccc1`?
KCNQ2 enhance: -6; KCNQ2 block: -6*

Results for CC[C@@H]1C=CC=CC[C@H](C)[C@@H](O)[C@@H](C)C(=O)[C@H](C)[C@@H](O)[C@H](C)C(=O)[C@H](C)[C@@H](O)[C@H](C)C=CC(=O)O[C@H]2[C@@H](C)[C@@H](CC1)O[C@@]1(CC[C@@H](C)[C@@H](C[C@H](C)O)O1)[C@@H]2C ?
KCNQ2 block: inactive

Results for Oc1ccccc1-[n+]1c(-c2ccccc2)cc(-c2ccccc2)cc1-c1ccccc1 ?
KCNQ2 enhance: -7.6; KCNQ2 block: -7.6*; KCNQ2 inh conf: -16%*; KCNQ1 spec: inactive; CHO parental ctr: inactive; KCNQ2 patch conf: inactive; Kir21 conf inh: 44%*; HEK293 Tl flux: inactive

Results for CCOc1ccccc1CN1C2CCC1CC(c1ccc(C)cc1)C2 (configuration not stated) ?
KCNQ2 block: inactive

How did CC(C)C12CN3CC(C(C)C)(CN(C1)C3c1cccnc1)C2=O (configuration not stated) do in these assays?
KCNQ2 enhance: 0.89; KCNQ2 block: inactive

Results for COc1ccc(CCNCc2c(OC)ccc3ccccc23)cc1 ?
KCNQ2 block: inactive; Kir21 conf inh: 28%*; HEK293 Tl flux: inactive

Results for COc1ccc(NC(=O)N2C[C@@H]3C[C@@H](C2)c2cccc(=O)n2C3)c(OC)c1 ?
KCNQ2 enhance: 2.4; KCNQ2 block: inactive

How did COc1ccc(OP(=O)(Nc2ccccc2)Nc2ccccc2)cc1 do in these assays?
KCNQ2 block: inactive

What do the screens show for `CCOc1cccc(CNCCc2c(C)[nH]c3ccc(OC(F)(F)F)cc23)c1O`?
KCNQ2 block: inactive; Kir21 conf inh: 22%*; HEK293 Tl flux: inactive

What do the screens show for `Cc1cc(O)c2c(c1)OC(C)(C)C1=C2CC(C)CC1` (configuration not stated)?
KCNQ2 enhance: -7.3; KCNQ2 block: -7.3*

What do the screens show for `CN(C)c1ccc(/C=C/C=C/c2sc3ccccc3[n+]2C)cc1`?
KCNQ2 enhance: 0.07; KCNQ2 block: inactive

Results for CCCCCCCSc1cc(OC)c(CCN(C)C)cc1OC ?
KCNQ2 enhance: -7.7; KCNQ2 block: -7.7*; KCNQ2 inh conf: -34%*; KCNQ1 spec: -38%*; CHO parental ctr: -28%*; KCNQ2 patch conf: inactive; Kir21 conf inh: 19%*; HEK293 Tl flux: inactive

What do the screens show for `CC(C)[N+]12CCC(CC1)C(C(O)(c1ccccc1)c1ccccc1)C2` (configuration not stated)?
KCNQ2 enhance: 1.7; KCNQ2 block: inactive

Results for C=CCN1C(=O)NC(=O)/C(=C/c2ccc(N(C)C)c(Br)c2)C1=O ?
KCNQ2 enhance: 0.23; KCNQ2 block: inactive

Results for O=c1c2ccccc2nc(CNc2ccccc2)n1-c1ccccc1 ?
KCNQ2 enhance: 0.04; KCNQ2 block: inactive

Results for CCc1ccc(NP(=O)(Oc2ccccc2F)Oc2ccccc2F)cc1 ?
KCNQ2 block: inactive

How did C=CCn1c(=O)c(C=Nc2c(OC)cccc2[N+](=O)[O-])c(O)n(CCCC)c1=O do in these assays?
KCNQ2 block: inactive

How did COc1ccc(CN2CCCC(C(=O)c3ccc(Cl)cc3)C2)c(O)c1 (configuration not stated) do in these assays?
KCNQ2 block: inactive; Kir21 conf inh: 68%*; HEK293 Tl flux: inactive

Results for Cc1nn(Cc2ccccc2)c(Cl)c1C(=O)OCC(=O)N1CCCC1 ?
KCNQ2 enhance: 1.3; KCNQ2 block: inactive

How did O=P(O)(O)/C=C(\Cl)c1ccccc1 do in these assays?
KCNQ2 block: inactive

What do the screens show for `CCOc1cc(C2NCc3ccccc3-n3cccc32)ccc1O` (configuration not stated)?
KCNQ2 block: inactive
